From PubChem BioAssay (Tox21)
Results filed as inconclusive are left out. A number with no mark means an inactive call. Active and inactive are the calls of the source. Unless noted, calls follow the shape of the dose curve; as a rule, active = well fitted cell-killing curve with a large enough effect in the repeat runs; inconclusive = weak or mixed curves, or effect the other way; inactive = no such curve, though single readings can be large or run the other way.

Target: Bile acid receptor (Homo sapiens) (UniProt Q96RI1)
Assay: qHTS assay to identify small molecule antagonists of the farnesoid-X-receptor (FXR) signaling pathway (AID 743217; active = well fitted inhibition curve with a large enough effect in the signal ratio in the repeat runs, not every such curve was filed as active; the % refers to the signal ratio)
Conditions: HEK293T FXR-UAS-bla, beta-lactamase ratio, CDCA-stimulated, 16 h; series mostly up to 62.6 µM; activity change, negative = inhibition: at the top concentration
In short: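 FXR-UAS-bla HEK 293T cells pre-incubated 5 h at 37 °C, then exposed to compounds with chenodeoxycholic acid (50 uM final) for 16 h at 37 °C. Beta-lactamase reporter read by LiveBLAzer B/G FRET substrate fluorescence after 2 h at room temperature.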
% is scaled to controls: 0 for no effect and ±100 for the full control effect.

Bile acid receptor (Homo sapiens), sequence (Q96RI1 whole entry, looked up): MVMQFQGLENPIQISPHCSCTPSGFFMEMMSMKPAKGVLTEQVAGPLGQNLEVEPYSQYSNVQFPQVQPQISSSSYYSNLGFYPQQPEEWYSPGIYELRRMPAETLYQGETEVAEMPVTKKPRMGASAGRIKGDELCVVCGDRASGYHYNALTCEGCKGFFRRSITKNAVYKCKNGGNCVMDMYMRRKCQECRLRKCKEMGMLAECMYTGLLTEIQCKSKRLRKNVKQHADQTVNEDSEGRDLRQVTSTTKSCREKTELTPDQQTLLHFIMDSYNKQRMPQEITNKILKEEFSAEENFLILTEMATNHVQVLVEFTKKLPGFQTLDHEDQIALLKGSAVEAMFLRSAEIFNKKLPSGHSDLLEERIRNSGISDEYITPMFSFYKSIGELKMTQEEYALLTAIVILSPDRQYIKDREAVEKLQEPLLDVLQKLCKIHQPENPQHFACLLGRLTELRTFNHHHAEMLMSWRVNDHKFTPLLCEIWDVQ

Row | Structure (SMILES) | activity change, negative = inhibition | Potency
1 | ClCc1ccccc1Cl | 5.17% [at 81.1 µM] | 
2 | CCCCC1C(=O)NC(=O)N(C2CCCCC2)C1=O (centres undefined) | -12.9% | 
3 | CC(C)(C)c1ccc(CCOc2ncnc3ccccc23)cc1 | 0.883% | 
4 | NNCCO | -2.95% | 
5 | Oc1cccc(Cl)c1 | -1.28% | 
6 | CCNC(=O)NC(=O)/C(C#N)=N/OC | 3.87% | 
7 | c1ccc2c(c1)sc1ccccc12 |  | inactive
8 | CCCN(CCOc1c(Cl)cc(Cl)cc1Cl)C(=O)n1ccnc1 | 1.09% | 
9 | CC(Oc1cc(Cl)c(Cl)cc1Cl)C(=O)O (centres undefined) | -5.46% | 
10 | CCOP(=S)(S)OCC | -10.1% [at 81.1 µM] | 

Tested on: not listed separately
Assay: qHTS assay to identify small molecule agonists of the farnesoid-X-receptor (FXR) signaling pathway - cell viability counter screen (AID 743218); also: nearly all actives have a fitted effect of over 45% in size; also: potency is read from the fitted curve at half-maximal effect
Conditions: FXR-bla HEK293T viability, CellTiter-Glo luminescence, 16 h; series mostly up to 62.6 µM; viability change, negative = cytotoxic: at the top concentration
In short: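 FXR-UAS-bla HEK 293T cells, plated 5 h at 37 C, were exposed to compounds for 16 h at 37 C. CellTiter-Glo was then added to the same wells as the bla readout; luminescence read after 30 min at room temperature.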

Row | Structure (SMILES) | viability change, negative = cytotoxic | Potency
11 | C=CCOC(=O)C(C)(C)OC(=O)c1cc(-n2c(=O)cc(C(F)(F)F)n(C)c2=O)ccc1Cl | 12.6% | 
12 | CCCC(C)(COC(N)=O)COC(=O)NC(C)C (centres undefined) |  | inactive
13 | ClCc1ccccc1Cl | 5.61% [at 81.1 µM] | 
14 | CCCCC1C(=O)NC(=O)N(C2CCCCC2)C1=O (centres undefined) | 26.3% | 
15 | Nc1ccccc1C(=O)OCCc1ccccc1 |  | inactive
16 | CCC1(C2=NCCN2)Cc2ccccc2O1 (centres undefined) | -1.57% | 
17 | COc1cc(C[C@@H](C)N)c(OC)cc1Br |  | 31.5 µM (active)
18 | CC(C)(C)c1ccc(CCOc2ncnc3ccccc23)cc1 | -10.7% | 
19 | CC[N+]1(C)CCCC(OC(=O)C(O)(c2ccccc2)c2ccccc2)C1 (centres undefined) | -1.63% | 
20 | O=S(=O)(Cl)Cl | 57.7% | 
21 | CCN(C(C)=O)c1cccc(-c2ccnc3c(C#N)cnn23)c1 | 17.8% | 
22 | Oc1cccc(Cl)c1 | 2.65% | 
23 | Cc1cccc(C)c1NC1=NCCCS1 | 0.0999% | 
24 | CN1C[C@H](C(=O)N[C@]2(C)O[C@@]3(O)[C@@H]4CCCN4C(=O)[C@H](Cc4ccccc4)N3C2=O)C=C2c3cccc4[nH]cc(c34)C[C@H]21 | -26.4% [at 29.1 µM] | 
25 | c1ccc2c(c1)-c1cccc3cccc-2c13 |  | inactive
26 | CCCCC(CC)CO[N+](=O)[O-] (centres undefined) | 42.8% | 
27 | CCNC(=O)NC(=O)/C(C#N)=N/OC | -8.34% | 

Row | Structure (SMILES) | viability change, negative = cytotoxic | Potency
28 | N#CC(C#N)=Cc1ccc(O)c(O)c1 | 0.0853% | 
29 | CC(CC(C(N)=O)(c1ccccc1)c1ccccc1)N(C)C (centres undefined) | -6.02% | 
30 | C1CS1 | -11.6% [at 81.1 µM] | 
31 | O=C(Cc1ccccc1)OCCc1ccccc1 | -6.22% | 
32 | CN1CC[C@]23c4c5ccc(O)c4O[C@H]2[C@@H](O)C=C[C@H]3[C@H]1C5 | -16.3% [at 81.1 µM] | 
33 | CCCC[P+](CC)(CCCC)CCCC (tested in a mixture with another compound) | 8.13% [at 81.1 µM] | 
34 | O=C([O-])c1ccccn1.O=C([O-])c1ccccn1.O=C([O-])c1ccccn1.[Cr+3] | -1.11% | 
35 | C=CC(C)(CCC=C(C)C)OC(=O)c1ccccc1N (centres undefined) | -1.66% [at 81.1 µM] | 
36 | c1ccc2c(c1)sc1ccccc12 | 23.5% | 
37 | CCCN(CCOc1c(Cl)cc(Cl)cc1Cl)C(=O)n1ccnc1 | 11% | 
38 | CC(Oc1cc(Cl)c(Cl)cc1Cl)C(=O)O (centres undefined) | 5.49% | 
39 | Cc1ncc(C[n+]2csc(CCO)c2C)c(N)n1 | -3.21% | 
40 | CCOP(=S)(S)OCC | 16.5% [at 81.1 µM] | 
41 | Cc1cnc(C2=NC(C)(C(C)C)C(=O)N2)c(C(=O)O)c1 (centres undefined) | 1.4% | 
42 | C=CC(=O)NC(C)(C)CC(C)=O | -3.1% | 
43 | CC(C)(C)NCC(O)c1cc(Cl)c(N)c(C(F)(F)F)c1 (centres undefined) | -4.03% | 
44 | N#CC1(N=NC2(C#N)CCCCC2)CCCCC1 | -18.6% | 
